Measured values: article PMC4336329 (PLoS ONE, 2015)
About 14,000 (4.5%) of roughly 310,000 compounds showed an effect of 50% or more. The effect is printed as a negative number. For the sample, strong results were picked, then their nearest neighbours and some compounds at random.

Molecular target: human ether-à-go-go-related gene (hERG) potassium channel (human, UniProt Q12809)
Experiment: primary screen, population patch clamp on CHO cells stably expressing hERG; higher = less effect of the substance
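Also: peak tail current of the secondary pulse compared with the same well before compound.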

Sequence of human ether-à-go-go-related gene (hERG) potassium channel (Q12809 whole entry, looked up): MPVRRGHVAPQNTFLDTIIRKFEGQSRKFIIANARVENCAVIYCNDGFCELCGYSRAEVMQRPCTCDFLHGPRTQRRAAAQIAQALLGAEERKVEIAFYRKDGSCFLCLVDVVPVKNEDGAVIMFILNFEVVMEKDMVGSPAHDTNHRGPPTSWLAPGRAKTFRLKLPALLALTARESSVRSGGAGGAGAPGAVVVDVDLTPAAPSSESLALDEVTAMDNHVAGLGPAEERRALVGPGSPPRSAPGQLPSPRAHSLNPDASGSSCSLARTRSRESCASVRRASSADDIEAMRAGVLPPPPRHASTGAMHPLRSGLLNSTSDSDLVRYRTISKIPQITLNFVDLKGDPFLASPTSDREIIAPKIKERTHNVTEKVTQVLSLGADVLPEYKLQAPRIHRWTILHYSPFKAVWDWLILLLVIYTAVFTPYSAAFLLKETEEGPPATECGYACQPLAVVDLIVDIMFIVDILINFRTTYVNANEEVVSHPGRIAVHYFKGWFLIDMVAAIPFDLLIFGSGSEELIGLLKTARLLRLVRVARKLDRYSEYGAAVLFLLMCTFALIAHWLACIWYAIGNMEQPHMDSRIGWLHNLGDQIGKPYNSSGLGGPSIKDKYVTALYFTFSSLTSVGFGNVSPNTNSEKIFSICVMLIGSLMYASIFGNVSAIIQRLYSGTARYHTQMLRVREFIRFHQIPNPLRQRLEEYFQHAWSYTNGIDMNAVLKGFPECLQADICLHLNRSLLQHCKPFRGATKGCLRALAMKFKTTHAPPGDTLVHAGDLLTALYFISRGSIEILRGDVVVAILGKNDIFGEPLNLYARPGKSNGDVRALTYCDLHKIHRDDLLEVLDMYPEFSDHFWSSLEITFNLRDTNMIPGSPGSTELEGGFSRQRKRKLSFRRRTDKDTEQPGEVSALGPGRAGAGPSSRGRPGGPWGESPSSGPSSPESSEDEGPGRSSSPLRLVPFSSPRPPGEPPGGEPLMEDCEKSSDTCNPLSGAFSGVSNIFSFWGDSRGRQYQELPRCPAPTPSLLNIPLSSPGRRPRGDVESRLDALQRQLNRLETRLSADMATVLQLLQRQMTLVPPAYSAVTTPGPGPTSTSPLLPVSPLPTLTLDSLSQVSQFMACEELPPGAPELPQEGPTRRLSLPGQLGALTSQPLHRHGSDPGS

| Compound | hERG current change (%, negative = inhibition) at 10uM [%] |
| --- | --- |
| COc1ccc(S(=O)(=O)N2CCN(C(=O)[C@H](Cc3ccccc3)NC(=O)c3ccco3)CC2)cc1 | -28.6 |
| CCOC(=O)c1c(CN2CCN(C)CC2)oc2ccc(O)cc12 | -38 |
| COc1ccc(-n2c(CN3CCN(c4ccccn4)CC3)nc3ccc([N+](=O)[O-])cc3c2=O)c(OC)c1 | -55.5 |
| COc1ccc(-n2nc(C(=O)NCC(=O)NCc3ccco3)c3ccccc3c2=O)c(OC)c1 | 11.3 |
| Cc1ccc(C)c(S(=O)(=O)N2CCCC2CNC(=O)C(=O)NCCc2ccco2)c1 (centres unmarked) | -21.2 |
| CCOC(=O)CSC1=N/C(=C\c2cc(OC)c(OC)c(OC)c2)C(=O)N1C | -7.36 |
| C#CCOCCOCCOCCNc1nc(N2CCN(C(=O)[C@H]([C@@H](C)CC)n3cc([C@@H](N)CO)nn3)CC2)nc(N2CCN(C(=O)[C@H](CCCCN)n3cc([C@@H](N)CC(C)C)nn3)CC2)n1.Cl | -0.687 |
| c1ccc2c(CSCCc3ccncc3)cccc2c1 | -17.6 |
| COc1ccc(-c2cc(=[NH+]c3cccc(C(=O)O)c3)c3cc(C)ccc3o2)cc1.[O-][Cl+3]([O-])([O-])[O-] | -0.536 |
| COc1ccc(C(CNc2nc(-c3cccnc3)nc3ccccc23)N(C)C)cc1 (centres unmarked) | -59.2 |
| C=C[C@@]12CN(C)[C@H]3[C@H]1[C@@]1(C(=O)Nc4ccccc41)C1CC2[C@@H]3CO1 | 13 |
| COCc1ccc([C@@H]2C[C@H]3CN(Cc4cccnc4)C(=O)[C@]34CCCN24)o1 | -3.38 |
| CN(C)CCCN(C(=O)COc1ccc(Cl)cc1)c1nc2cc3c(cc2s1)OCO3.Cl | -59.7 |
| O=C(NC1CCN(CC(=O)N(c2ccccc2)c2ccccc2)CC1)c1ccc([N+](=O)[O-])cc1 | -78 |
| O=C1CN(C(=O)/C=C/c2ccc(Cl)cc2Cl)CCN1 | -19.2 |
| CCOC(=O)Cn1ccc(NC(=O)COc2ccc(F)cc2F)n1 | -2.52 |
| CN(C)CCCOC(=O)c1ccc(Cl)cc1Cl.Cl | -38.8 |
| Cc1cc(C)c(NC(=O)C2CCN(C(=O)c3ccco3)CC2)c(C)c1 | 19.9 |
| O=C(CN1C(=O)NC2(CCCC2)C1=O)N1CCN(S(=O)(=O)c2cccc(C(F)(F)F)c2)CC1 | -5.43 |
| Br.Cn1c(=N)n(CC(=O)c2ccccc2)c2ccccc21 | -12.4 |
| O=C(c1ccco1)N1CCN(C(c2ccccc2)c2nnnn2Cc2cccs2)CC1 (centres unmarked) | -38.9 |
| CCOC(=O)c1c(-c2ccccc2)oc2ccc(OC)cc12 | 1.46 |
| CCCCNC(=O)O[C@H]1C[C@@H]2CCN3C(=O)CCC(C)(C)[C@H](C1)[C@H]23 | -23.5 |

| Compound | hERG current change (%, negative = inhibition) at 10uM [%] |
| --- | --- |
| C=CCNC(=O)/C(=C\c1ccc([N+](=O)[O-])cc1)NC(C)=O | 2.33 |
| Cc1ccc(C(OCC(O)CNCc2ccc(F)cc2)c2ccccc2)cc1.O=C(O)C(=O)O (centres unmarked) | -75.7 |
| CCN(CC(=O)NCc1ccc(Cl)cc1)C(=O)CCC(=O)c1ccc(C)cc1 | -66.5 |
| Cc1cc(C(=O)NC2CCCN(Cc3ccc(Cl)cc3)C2)n(C)n1 (centres unmarked) | -16 |
| CCOc1ccc(-c2c(C)n([O-])c3c([n+]2=O)CCCCC3)cc1 | 17.4 |
| COC(=O)c1c(C)[nH]c(C(=O)COc2ccc3ccc(=O)oc3c2)c1C | 11.5 |
| COC(=O)CCC(=O)NNC(=O)CCC(=O)Nc1cccc(Cl)c1C | 6.61 |
| COc1ccc(C(=O)NCCC2=CCCCC2)cc1OC1CCN(C(C)C)CC1 | -78.1 |
| COc1ccccc1C(=O)C1CCCN(Cc2ccc(Oc3ncccn3)cc2)C1 (centres unmarked) | -40.6 |
| Cn1cc(/C=C(\C#N)C(=O)Nc2cccc([N+](=O)[O-])c2)c2ccccc21 | 28.4 |
| NC(=O)c1ccccc1NC(=O)N1CCOCC1 | -2.02 |
| Cc1cc(NC(=O)COC(=O)C2CCN(C(=O)c3ccc(Cl)cc3)CC2)no1 | -19.2 |
| Cc1c(C(=O)OCC(C)(C)CN(C)C)oc2ccccc12.Cl | -52 |
| COC(=O)c1cccc(CSc2nnc(C)s2)c1 | -1.67 |
| Cc1cc(-c2nnc(CCC(=O)NCc3ccc(F)c(F)c3)o2)no1 | 2.95 |
| Cc1noc(/C=C/c2nn(C)cc2Cl)c1[N+](=O)[O-] | 16.6 |
| CC1CCCN(CCCOc2ccc(Br)cc2Cl)C1.O=C(O)C(=O)O (centres unmarked) | -78.4 |
| CC(Cc1ccsc1)NCc1cn[nH]c1-c1ccc(F)cc1F (centres unmarked) | -66.3 |
| CCCN1CCC(=O)N([C@H](CN=[N+]=[N-])CC(C)C)CC1 | 3.11 |
| CN1CCN(c2ccc(NC(=O)c3ccc(Br)o3)cc2)CC1 | -16.2 |
| CN(C(=O)c1ccc(NC(=O)Cc2ccc(NC(=O)C3CCN(C(=O)C4CCCC4)CC3)cc2)cc1)C1CC1 | 22.8 |
| CN(C)CCN(C(=O)c1cccc(Cl)c1)c1nc2c(Cl)cccc2s1.Cl | -52.6 |
| C/C(CCN1CCc2nc(-c3ccccc3)c(-c3ccccc3)cc2C1)=N\O[C@@H](C)c1cc(-c2c(C)cc(C)cc2C)no1 | 4.08 |

| Compound | hERG current change (%, negative = inhibition) at 10uM [%] |
| --- | --- |
| O=C1CC(NS(=O)(=O)c2ccc([N+](=O)[O-])cc2)CN1c1ccc(Cl)cc1 (centres unmarked) | -66.6 |
| Cc1ccc(C(=O)NNC(=O)c2ccncc2)cc1S(=O)(=O)N1CCOCC1 | 0.578 |
| CCc1ccc(NC(=O)c2cc(-c3ccc(OC)cc3)on2)cc1 | -0.467 |
| Cc1nn(Cc2cccc(C(=O)Nc3ccn(Cc4ccccc4F)n3)c2)c(C)c1[N+](=O)[O-] | 6.24 |
| O=C(CCN1CCN(Cc2ccccc2)CC1)Nc1cccc(Br)c1 | -63 |
| Cc1ccc(-c2nc(-c3ccccn3)sc2CC(=O)O)cc1 | 2.76 |
| O=C(c1ccc2snnc2c1)N1CCSCC1 | 4.21 |
| O=C(c1ccc(Cl)cc1[N+](=O)[O-])N1CCN(c2ccccn2)CC1 | -34 |
| CCN(CC)c1cc(C)c2cc(NC(=O)c3cccs3)ccc2n1 | -72.2 |
| Cc1cc(C(=O)NCC(c2ccco2)N2CCCC2)c2ccccc2n1 (centres unmarked) | 6.54 |
| COc1ccc(CCn2c(=N)c(S(=O)(=O)c3ccccc3)cc3c(=O)n4ccccc4nc32)cc1 | 10.9 |
| CCC(=O)c1ccccc1OCCN1CCN(CC)CC1.O=C(O)C(=O)O | -13.7 |
| CN(C(=O)c1cc2c(s1)-c1ccccc1S(=O)(=O)C2)c1ccccc1 | -0.0159 |
| CN(C1CCCC1)C1CCN(C(=O)CNC(=O)/C=C/c2ccccc2)CC1 | -53.8 |
| Cc1sc2nc(SCc3nc4ccccc4[nH]3)n(Cc3ccco3)c(=O)c2c1C | -9.15 |
| COc1ccc(N(C(=O)c2cnsn2)C(C(=O)NC2CCCCC2)c2ccncc2)cc1 (centres unmarked) | -26.7 |
| CCC(C)(C)c1ccc(OCC(=O)Nc2ccncc2)cc1 | -16 |
| CN(CC(=O)Nc1ccccc1Br)C(=O)c1cc2c(s1)CCCCC2 | -1.74 |
| CC(C)=CC(=O)O[C@H]1[C@@H]2[C@H](C)C(=O)O[C@@H]2C[C@@H](C)[C@@H]2[C@@H](O)CC(=O)[C@]21C | 22.4 |
| Cc1ccc(CNCCc2ccccc2F)cc1.Cl | -31.8 |
| CC(NC(=O)Cc1ccccc1)c1nc2ccccc2[nH]1 (centres unmarked) | 5.94 |
| Cc1cccc(CSc2nc3c(c(-c4cccs4)c2C#N)CN(C)CC3)c1 | -13.1 |
| C/C(=N\Nc1cc(N2CCOCC2)ncn1)c1cccc([N+](=O)[O-])c1 | 4.5 |

| Compound | hERG current change (%, negative = inhibition) at 10uM [%] |
| --- | --- |
| Cc1ccc(S(=O)(=O)N2CCN(CC(=O)N/N=C/c3ccco3)CC2)cc1 | -33 |
| CCCCOc1ccc(Nc2cc(Cl)ccc2C(=O)O)cn1 | 23.5 |
| CN(CCc1ccccc1)C1CCCN(S(=O)(=O)c2cccc(F)c2)C1 (centres unmarked) | -48.1 |
| Cn1c(-c2ccc3c(c2)OCO3)cnc1NCc1cccc(Cl)c1.O=C(O)C(=O)O | -74 |
| COc1ccc(CNS(=O)(=O)c2c(C)[nH]c(C)c2C(=O)N2CCCC2)cc1 | 17.6 |
| CC1CC(C)(C)NC(=S)N1CCC(=O)Nc1ccc2c(c1)OCCO2 (centres unmarked) | 18.3 |
| CCOC(=O)C1(Cc2cccc(F)c2)CCN(Cc2cnn(CC)c2)CC1 | -32.2 |
| O=C(NCCCN1CCOCC1)c1ccc(-n2nc(C(F)(F)F)cc2-c2cccs2)cc1 | -80.4 |
| O=C(O)c1cccn2c(=O)c3ccccc3nc12 | 13.1 |
| CCCc1cc(NCC2CCCO2)n2c(nc3ccccc32)c1C#N (centres unmarked) | -66.5 |
| CCCCn1c(N)c(N(CC(C)C)C(=O)CCCc2cccs2)c(=O)[nH]c1=O | -9.44 |
| Cc1cc(Cl)c(OCCOCCN2CCNCC2)c(Cl)c1.O=C(O)C(=O)O | -7.47 |
| CCOC(=O)/C(N=Nc1c(Br)cc(Br)cc1Br)=C(\C)O | 6.47 |
| COc1ccc(C2Nc3ccccc3C(=O)N2Cc2ccccc2)cc1 (centres unmarked) | 3.75 |
| Cc1c(Cl)ccc2c1NC(=O)C21NC(CCC(N)=O)[C@H]2C(=O)N(c3ccc(Cl)cc3)C(=O)[C@H]21 (some centres unmarked) | 7.5 |
| CCc1nnc(NC(=O)CN2CCN(Cc3ccc(F)cc3)CC2)s1 | -13.6 |
| CCCOc1ccccc1C(=O)N(Cc1cccc(Br)c1)C1CCS(=O)(=O)C1 (centres unmarked) | -35.4 |
| CN1CCN(c2nc(-c3ccc(C(C)(C)C)cc3)nc3ccccc23)CC1.Cl | -2.05 |
| c1ccc(CCCN2CCN(c3ccccn3)CC2)cc1 | -51.7 |
| O=C1N(Cc2cccnc2)C[C@@H]2C[C@@H](c3ccc4nonc4c3)N3CCC[C@@]123 | -59.1 |
